In the library only some 6% were active in any assay of this set; here they are far more common.
DRD3 antagonist – qHTS of D3 Dopamine Receptor Antagonist: qHTS; D(3) dopamine receptor (Homo sapiens), P35462; D3R cells, DiscoveRx beta-arrestin luminescence, antagonist mode; stronger effect = lower value; max response, negative = inhibition, %; actives 2.5% (n = 360,000); AID 652054, 2013; in the data active = max response below about -50%; inconclusive = no clear call, values can overlap the other calls
Target sequence (P35462 whole entry, looked up): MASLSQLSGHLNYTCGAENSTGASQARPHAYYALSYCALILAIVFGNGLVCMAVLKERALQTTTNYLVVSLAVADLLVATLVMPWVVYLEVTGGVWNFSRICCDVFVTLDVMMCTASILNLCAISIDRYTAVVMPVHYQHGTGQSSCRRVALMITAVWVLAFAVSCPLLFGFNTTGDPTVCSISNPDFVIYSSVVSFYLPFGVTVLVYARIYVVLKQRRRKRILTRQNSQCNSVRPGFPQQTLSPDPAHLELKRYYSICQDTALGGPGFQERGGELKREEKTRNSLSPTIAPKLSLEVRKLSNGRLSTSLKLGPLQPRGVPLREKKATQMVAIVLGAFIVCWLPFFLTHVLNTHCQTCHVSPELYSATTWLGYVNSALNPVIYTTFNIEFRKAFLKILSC
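Cells plated overnight at 1500 cells/well, then exposed to library compounds with dopamine controls for 90 minutes at 37 degrees C. DiscoveRx reagent added for 30–60 minutes at room temperature; luminescence read, quantitative HTS format.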
D3 ag – qHTS of D3 Dopamine Receptor Agonist: qHTS | D(3) dopamine receptor (Homo sapiens), P35462 | D3R DiscoveRx beta-arrestin cells, luminescence, 90 min | max activation, % | actives 0.58% (n = 410,000) | AID 652048, 2013; in the data active = max activation above about 30%
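Agonist mode: compounds and dopamine controls were applied to plated cells for 90 min at 37 degrees C after an overnight attachment at 1500 cells/well. Luminescent read-out followed 30 - 60 minutes at room temperature with DiscoveRx detection reagent.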
D1 antag – Antagonist of Human D 1 Dopamine Receptor: qHTS; actives 3.2% (n = 360,000); activity change, negative = inhibition, % at 10 µM; HEK293 TREx D1 cells, calcium flux, dopamine EC80; stronger effect = lower value; AID 504652, 2011; D(1A) dopamine receptor (Homo sapiens), P21728; in the data active = activity change below about -30%
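Cells carrying a force-coupled, tetracycline-inducible human D1 receptor report calcium flux. Each well gets a 10 s baseline, compound with 180 s monitoring, then an EC80 dopamine stimulus with a second 180 s kinetic read.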
D1 agonist – Allosteric Agonists of the Human D1 Dopamine Receptor: qHTS; activation, % at 2 µM; AID 504660, 2011; actives 1% (n = 360,000); HEK293 T-REx D1 cells, calcium flux, agonist mode; D(1A) dopamine receptor (Homo sapiens), P21728; in the data active = activation above about 30%
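Agonism was scored from calcium flux recorded over 180 s (1 read/s) after pintool compound addition, following a 10-cycle baseline. Cells were inducible force-coupled HEK293 TREx D1, plated overnight at 30 C and loaded with no-wash calcium dye.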
D1 PAM – Potentiators of Human D1 Dopamine Receptor: qHTS; D(1A) dopamine receptor (Homo sapiens), P21728; HEK293 TREx D1 cells, calcium flux, dopamine EC20 potentiation; potentiation, % at 10 µM; actives 0.036% (n = 360,000); in the data active = potentiation above about 30%
Of the large screens only hits and unclear results are named; the others gave an inactive call; ! = a repeat was not active.

CCOC(=O)c1c(SCCN2CCCC2)n(-c2ccccc2)c(=S)n(-c2ccccc2)c1=O	DRD3 antagonist -119 (no result: D1 antag, D1 agonist, D1 PAM)
CCOc1ccccc1C1CC(=O)NC2=C1C(=O)CCC2 (configuration not stated)	none
CCC(=O)c1ccc2ncccc2c1	D1 antag -30
CC1=C(C(=O)Nc2cccc(C(F)(F)F)c2)C2(CCCCC2)OC1=O	none (no result: DRD3 antagonist)
CC(C)(C)OC(=O)NCCCC[C@@H](C(=O)N1CCN(C(=O)OC(C)(C)C)CC1)n1cc(CCC(=O)O)nn1	D3 ag 38
COC(=O)c1ccc(Nc2ncnc3c2nc2n3CCCC2)cc1	none (no result: DRD3 antagonist)
Cc1ccc(-c2onc(C)c2C)cc1S(=O)(=O)N1CCCCC1	none (no result: DRD3 antagonist)
O=c1cc(NS(=O)(=O)c2ccccc2)nc(SCc2ccc(Cl)cc2)[nH]1	D1 antag -35.9
CCC(O)(CC)C(=O)N/N=C/c1cc(Br)cc(Br)c1O	DRD3 antagonist -66
O=C(Nc1cccnc1)c1ccc(F)c(S(=O)(=O)N2CCOCC2)c1	none
COc1ccccc1N1C(=O)c2cccc3c(N(C)CCO)ccc(c23)C1=O	D1 agonist 55.8
COc1ccc(CCNc2ncnc3c2cnn3-c2ccc(C)c(Cl)c2)cc1	D3 ag 30.2, D1 antag -62.6 (no result: DRD3 antagonist)
Oc1ccc(N=Nc2cccc(Cl)c2)cc1C=Nc1ccc(N2CCOCC2)cc1	DRD3 antagonist -76
CCn1cc(C(=O)N2CCN(c3cccc(Cl)c3)CC2)c2cc(OC)c(OC)cc2c1=O	D1 antag -53!
Cc1ccc(N2C(=O)CSC2c2cccs2)cc1 (configuration not stated)	DRD3 antagonist -56.8
CN1CCN(C(=O)CSc2nnc(COc3ccccc3)o2)CC1	none
Cc1ccc2c(=O)cc(C(=O)Nc3ccc(S(=O)(=O)N4CCC(C)CC4)cc3)oc2c1C	none (no result: DRD3 antagonist)
O=C(O)c1cc([N+](=O)[O-])cc2c1nnn2O	DRD3 antagonist -68
CN(CCC#N)C(=S)Nc1ccc(F)cc1	D1 antag -31
COc1cccc(C(=O)N(C)CC2CCN(CCc3cccc(C(F)(F)F)c3)CC2)c1	D1 antag -32.0
COc1cc(NC(=O)CCc2c(C)nc3c(c(C)nn3-c3ccccc3)c2C)cc(OC)c1OC	none (no result: DRD3 antagonist)
O=C(Nc1ncc(Cc2cccc(C(F)(F)F)c2)s1)C1CCCO1 (configuration not stated)	D1 antag -40
O=C(O)c1cc(=O)[nH]c(=O)[nH]1	none (no result: DRD3 antagonist, D1 antag, D1 agonist, D1 PAM)
COC(=O)c1c(C)oc2ccc(N(C(=O)c3ccncc3)S(=O)(=O)c3cc(C)ccc3C)cc12	none (no result: DRD3 antagonist)
O=C(N/N=C/c1ccc(-c2ccccc2)o1)c1ccccc1O	D1 antag -32
CCCc1ccc(C#N)c(SC2CC(=O)N(c3ccc(OC)cc3)C2=O)n1 (configuration not stated)	D1 antag -45
COc1ccc(N(CC(=O)Nc2ccccc2C)S(=O)(=O)c2ccccc2[N+](=O)[O-])c(OC)c1	none
C=C1CCN([C@@H](CC(C)C)C(=O)NCc2ccc(Cl)cc2)S(=O)(=O)c2ccccc21	none (no result: D1 antag, D1 agonist, D1 PAM)
CCOCC(=O)N1CCN(c2ccc(F)cc2)CC1	none
CCN(CC)CCn1c(=N)n(CCO)c2ccccc21	none
O=C(Cc1cccs1)NC1CC(=O)N(c2cccc(F)c2)C1 (configuration not stated)	none (no result: DRD3 antagonist, D1 antag)
CCOCCCN(C(=O)Nc1ccc(CC)cc1)C1CCN(C(C)=O)CC1	none
Cc1cn(C)c(CC(=O)N2CCN(c3ccccc3F)CC2)c1C(=O)O	none (no result: DRD3 antagonist)
O=C(CSc1nc(-c2ccccc2)nn1C(=O)c1ccccc1)Nc1cccc([N+](=O)[O-])c1	D1 antag -34

Screening data deposited in PubChem BioAssay by National Center for Advancing Translational Sciences (NCATS).
